Test results from PubChem BioAssay (NCATS).
Results filed as inconclusive are left out. Active and inactive are the calls of the source. Calls follow the shape of the dose curve; as a rule, active = well fitted curve in the direction sought with a large enough effect; inconclusive = small, poorly fitted or top-dose-only effect, or another doubt; inactive = no such curve, though single readings can be large; an effect the other way counts as inactive or inconclusive.

Key:
Furin (Homo sapiens) = Furin (Homo sapiens) (UniProt P09958); assay: Furin counterscreen qHTS for Zika virus inhibitors (AID 1347149); also: nearly all actives have a fitted effect of over 70% in size; also: potency is read from the fitted curve at half-maximal effect
Chain of Furin (Homo sapiens) (P09958 whole entry, looked up): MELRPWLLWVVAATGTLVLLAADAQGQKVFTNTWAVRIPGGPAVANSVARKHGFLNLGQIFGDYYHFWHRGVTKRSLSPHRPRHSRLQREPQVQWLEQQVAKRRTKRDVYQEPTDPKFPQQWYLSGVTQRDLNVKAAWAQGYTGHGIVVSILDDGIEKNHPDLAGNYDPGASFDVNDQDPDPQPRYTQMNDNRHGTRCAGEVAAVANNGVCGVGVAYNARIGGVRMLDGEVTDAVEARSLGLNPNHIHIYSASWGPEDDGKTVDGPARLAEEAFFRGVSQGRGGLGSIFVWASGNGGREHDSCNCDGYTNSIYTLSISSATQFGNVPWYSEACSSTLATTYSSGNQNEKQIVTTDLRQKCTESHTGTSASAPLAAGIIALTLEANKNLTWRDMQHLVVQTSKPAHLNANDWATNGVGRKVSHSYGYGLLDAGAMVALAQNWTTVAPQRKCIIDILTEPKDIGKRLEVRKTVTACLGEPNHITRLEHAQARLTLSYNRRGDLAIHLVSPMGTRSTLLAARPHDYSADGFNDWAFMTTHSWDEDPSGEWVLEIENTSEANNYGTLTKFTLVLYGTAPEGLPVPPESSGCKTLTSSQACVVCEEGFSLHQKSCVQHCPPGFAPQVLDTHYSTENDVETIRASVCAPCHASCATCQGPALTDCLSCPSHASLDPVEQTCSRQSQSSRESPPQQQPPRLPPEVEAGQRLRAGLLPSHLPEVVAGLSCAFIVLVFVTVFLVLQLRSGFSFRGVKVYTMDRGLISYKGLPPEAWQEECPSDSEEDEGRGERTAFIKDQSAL
How it was run: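 Counterscreen measures cleavage of 2 microM BOC-RVRR-AMC, below its ~15 microM Km, by 5 nM full-length human furin at pH 7.0 after a 15-min compound preincubation. Inhibition derives from the 15-min fluorescence increase at 37C.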

[1] = system: Zika virus NS2B-NS3 protease (linked construct); assay: Confirmatory screen NINDS AMC qHTS for Zika virus inhibitors (AID 1347152); also: nearly all actives have a fitted effect of over 70% in size; also: potency is read from the fitted curve at half-maximal effect
How it was run: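 Purified NS2B-NS3 protease with NS2B hydrophilic domain linked to NS3 protease domain by flexible linker, 1 nM final in 10 mM Tris-HCl pH 8.0, 0.01% Tween 20. Compounds preincubated 15 min, room temperature; Bz-Nle-KRR-AMC 10 microM (Km 18.3 µM); 15-min fluorescence change, 4-parameter Hill fit.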

[2] = system: Zika virus NS2B-NS3 protease (unlinked complex); assay: Confirmatory screen GU AMC qHTS for Zika virus inhibitors (AID 1347153); also: nearly all actives have a fitted effect of over 70% in size;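 as to Potency: enzyme at 25 nM with substrate at 10 µM below its Km of 18.3 µM; potency is read from the fitted curve at half-maximal effect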
How it was run: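 Fluorescence change (ex 340/em 450 nm) over 15 min, ~20% substrate conversion, normalized to no-inhibitor and no-enzyme controls, then Hill-fitted. Unlinked protease at 25 nM; AMC peptide 10 µM.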

[3] = system: Zika virus NS2B-NS3 protease (linked); assay: 384 well plate NINDS AMC confirmatory qHTS for Zika virus inhibitors (AID 1347163); also: potency is read from the fitted curve at half-maximal effect; nearly all actives have a fitted effect of over 50% in size
How it was run: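 Enzyme (5, 30 or 60 nM final) first met test compounds for ~15 min. The AMC-tagged peptide Ac-VKTGKR-AMC followed at 30 microM. Fluorescence was then recorded at 25 min and scaled against no-enzyme and no-inhibitor wells.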

[4] = system: Zika virus NS2B-NS3 protease (linked construct); assay: 384 well plate NINDS Rhodamine confirmatory qHTS for Zika virus inhibitors (AID 1347164);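 also: fluorescence from protease cleavage of Ac-LKRR-rhodamine 110 substrate; potency is read from the fitted curve at half-maximal effect; nearly all actives have a fitted effect of over 65% in size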
How it was run: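 Linked protease at a final 5 nM, 30 nM or 60 nM was preincubated ~15 min with compounds, then given 10 microM Ac-LKRR-Rhodamine 110. Fluorescence (ex 485/em 538 nm) after 25 min in the dark at room temperature.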

[5] = target: Cytochrome P450 3A4 (Homo sapiens) (UniProt P08684); assay: qHTS Assay for Inhibitors and Substrates of Cytochrome P450 3A4 (AID 884); also: series mostly up to about 57 µM; nearly all actives have a fitted effect of over 50% in size
Chain of Cytochrome P450 3A4 (Homo sapiens) (P08684 whole entry, looked up): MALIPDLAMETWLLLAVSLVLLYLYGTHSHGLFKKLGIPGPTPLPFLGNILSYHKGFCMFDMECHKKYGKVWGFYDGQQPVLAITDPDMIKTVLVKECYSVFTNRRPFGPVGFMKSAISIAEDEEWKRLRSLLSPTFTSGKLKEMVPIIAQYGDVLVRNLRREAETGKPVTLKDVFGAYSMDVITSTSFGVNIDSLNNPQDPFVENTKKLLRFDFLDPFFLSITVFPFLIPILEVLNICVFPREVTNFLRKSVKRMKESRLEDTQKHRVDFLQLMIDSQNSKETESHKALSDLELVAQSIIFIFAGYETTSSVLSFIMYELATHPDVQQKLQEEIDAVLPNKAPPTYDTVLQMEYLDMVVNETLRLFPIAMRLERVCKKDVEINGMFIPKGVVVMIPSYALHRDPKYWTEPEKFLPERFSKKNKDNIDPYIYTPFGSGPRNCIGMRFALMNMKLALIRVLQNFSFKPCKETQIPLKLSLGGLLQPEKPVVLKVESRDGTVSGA
How it was run: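 Luminescent readout of luciferin produced by CYP3A4 (20 nM) dealkylation of Luciferin-PPXE, 25 uM (its KM). NADPH-driven reaction ran 60 min at RT after 10 min compound preincubation; data scaled to 57 uM ketoconazole as 100% inhibition.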

[6] = target: Cytochrome P450 3A4 (Homo sapiens) (UniProt P08684); assay: qHTS Assay for Activators of Cytochrome P450 3A4 (AID 885); also: potency is read from the fitted curve at half-maximal effect; nearly all actives have a fitted effect of over 65% in size
How it was run: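 Activators are scored by enhanced luminescence from CYP3A4 conversion of luciferin-PPXE (25uM, equal to KM) to luciferin, after 60 min at RT with an NADPH-regenerating system.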

[7] = Confirmatory screen NINDS Rhodamine qHTS for Zika virus inhibitors (AID 1347161); also: potency is read from the fitted curve at half-maximal effect; nearly all actives have a fitted effect of over 60% in size
How it was run: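 qHTS dose-response: 25 nM linked protease, pH 8.0 Tris/Tween buffer, cpd titration, 15 min RT preinc, 1.5 microM Rhod110 peptide, 15 min reaction (~15% conversion), Ex480/Em540; 4-parameter Hill fit.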

[8] = Vero cells viability qHTS for Zika virus inhibitors (AID 1347167)
How it was run: (§1)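 To flag cytotoxic protease inhibitors, viability is measured by ATP-dependent luminescence (CellTiter Glo) after cells attached overnight receive compound for 24 to 48 hours in DMEM with 4% FBS.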

[9] = HepG2 cells viability qHTS for Zika virus inhibitors (AID 1347168)
How it was run: as §1

[10] = ZIKV-mCherry secondary qHTS for Zika virus inhibitors (AID 1347158); also: top concentration of the series differs between compounds
How it was run: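 Read-out is percent infection: mCherry-positive Vero cells (nuclear-proximal intensity >450 RFU, 3 SD above negative controls) counted by high-content imaging of Hoechst-stained, PFA-fixed wells after 48-72 h with ZIKV-mCherry at MOI 1 and compound.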

[11] = Tertiary RLuc qRT-PCR qHTS assay for Zika virus inhibitors (AID 1347169); also: nearly all actives have a fitted effect of over 55% in size; also: potency is read from the fitted curve at half-maximal effect
How it was run: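 Vero cells (1,000 per well) plated overnight at 37 degrees C, treated with compound in DMSO, then infected with recombinant ZIKV-RLuc (Cambodian) at MOI 1-2 for 48-72 hrs. Live-cell Renilla luciferase substrate added; luminescence read after 1-1.5 hrs.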

[12] = system: Zika virus NS2B-NS3 protease (unlinked); assay: Optimization of GU AMC qHTS for Zika virus inhibitors: Unlinked NS2B-NS3 protease assay (AID 1347151); also: series mostly up to about 52 µM; nearly all actives have a fitted effect of over 80% in size
How it was run: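 Noncovalent complex of NS2B hydrophilic domain and NS3 protease domain, 25 nM final, in 10 mM Tris-HCl pH 8.0, 0.01% Tween 20. AMC fluorescence change over 15 min at room temperature was fitted to a 4-parameter Hill equation.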

Measured: Potency

Cc1cccc(C)c1NS(=O)(=O)c1ccc(NS(=O)(=O)c2ccc3c(c2)OCCO3)cc1
inactive: Furin (Homo sapiens) | [1] | [2]
active: [3] 200 µM | [4] 126 µM

O=C(O)c1c(Sc2ccccc2)c2cc(Cl)ccc2n1Cc1ccc(Cl)cc1
inactive: [5] | [8] | [9]
active: [6] 7.94 µM | Furin (Homo sapiens) 21.5 µM | [1] 6.81 µM | [2] 19.2 µM | [7] 1.24 µM | [3] 126 µM | [4] 22.4 µM

O=C(O)Cn1ccc2cc(OCc3cccc(-c4cccc(C(F)(F)F)c4)c3)cnc21
active: Furin (Homo sapiens) 63.9 µM | [1] 56.9 µM | [2] 40.3 µM | [4] 28.2 µM | [11] 30.2 µM
inactive: [10]

Cc1ncccc1OCC1CN(Cc2cccc(C(F)(F)F)c2)C(=O)c2c(ccnc2-c2ccc(OCC(=O)O)cc2)O1 (stereo not drawn)
inactive: Furin (Homo sapiens) | [1] | [2] | [11]

O=C(Nc1cccc2ccccc12)O[C@@H]1CO[C@H]2[C@@H]1OC[C@@H]2NS(=O)(=O)c1ccc2ccccc2c1
inactive: [1] | [2]
active: Furin (Homo sapiens) 69.8 µM

CCOc1ccc(C2C(=O)N(C3CCCCCC3)CC(=O)N2CCc2ccc(Cl)cc2)cc1OC (stereo not drawn)
active: [11] 18.6 µM
inactive: Furin (Homo sapiens) | [12] | [8] | [9]
